# Screens: PubChem, National Center for Advancing Translational Sciences (NCATS)
# Most compounds without a hit are left out; they make up all but 17% or so of the library.
# TDP1 inh = inhibitors of human tyrosyl-DNA phosphodiesterase TDP1; Q9NUW8; recombinant TDP1, AlphaScreen DNA substrate cleavage; Potency, µM (highest dose often 130 µM), inactives show at the top dose activity change, negative = inhibition, most hits filed as inhibitors; 350,000 compounds, 0.28% hits; AID 485290; further: on the % scale 0 is the no-effect control and ±100 the full control effect; nearly all actives have a fitted effect of over 40% in size
#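 AlphaScreen read-out: signal falls as enzyme removes the 3' tyrosine-FITC from a 5'-biotinylated DNA oligo (15 nM, 5 min, RT). Enzyme was E. coli-made recombinant Tdp1 at 1 nM, exposed to compound for 15 min beforehand; beads 10 ug/ml, 10 min.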
# TDP1 cell CPT = DT40-hTDP1 cell growth loss with CPT; chicken DT40 Tdp1-/-;hTDP1 cells + 20 nM CPT, ATP luminescence, 48 h; Potency, µM (top dose mostly 46.2 µM), without a hit: top-dose activity change, negative = growth inhibition, actives largely listed as inhibitors; 420,000 compounds, 12% hits; further: on the % scale 0 is the no-effect control and ±100 the full control effect; nearly all actives have a fitted effect of over 55% in size
#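 Cell growth measured by CellTiter-Glo luminescence after a minimum 48 h, 37 C compound exposure with 20 nM CPT in Tdp1-knockout DT40 cells stably expressing hTDP1, seeded 400/well; qHTS titration format.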
# DT40 TDP1 no CPT = qHTS for Inhibitors of human tyrosyl-DNA phosphodiesterase 1 (TDP1): qHTS in cells in absence of CPT; Potency, µM (top dose mostly 46.2 µM), without a hit: top-dose activity change, negative = growth inhibition, most hits filed as inhibitors; 420,000 compounds, 15% hits; AID 686978, 2013; DT40 Tdp1-/- hTDP1 cells, no CPT, ATP luminescence, 48 h; further: on the % scale 0 is the no-effect control and ±100 the full control effect; nearly all actives have a fitted effect of over 55% in size
#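 Chicken DT40 Tdp1-/- cells stably complemented with human TDP1 were seeded at 400 cells/well with DMSO in place of 20 nM camptothecin. After compound pinning, cells grew at least 48 hr at 37 °C; viability read by CellTiter-Glo luminescence.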
# ClpP mod = qHTS Assay for Activators of ClpP | purified B. subtilis ClpP, FRET peptide cleavage, 20 min | ATP-dependent Clp protease proteolytic subunit (Bacillus subtilis (strain 168)), P80244 | 340,000 compounds, 1.9% hits | Potency, µM (titrated, usually from 57.5 µM), for the others: at the highest dose activity change, negative = active; active means well fitted falling curve with a large enough effect; inconclusive means small, poorly fitted or top-dose-only effect; inactive means no such curve, though single readings can be large or run the other way; further: the source files actives as falling curves though it sought activators and does not explain the sign; nearly all actives have a fitted effect of over 65% in size
# Target sequence (P80244 whole entry, looked up): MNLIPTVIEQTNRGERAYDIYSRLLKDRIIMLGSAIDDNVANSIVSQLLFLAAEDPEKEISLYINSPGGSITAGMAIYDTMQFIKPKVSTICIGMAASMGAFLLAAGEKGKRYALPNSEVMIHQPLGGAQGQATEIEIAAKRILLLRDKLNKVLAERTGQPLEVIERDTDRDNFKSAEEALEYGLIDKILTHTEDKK
#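 ClpP 10 microg/mL final, pH 8 Tris/KCl buffer with BSA, glycerol, Tween-20; compound pinned in; FRET-FV substrate; RT 20 min; Ex320/Em430; ΔFRET vs ADEP 5.8 microM, DMSO, no enzyme.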
# * = called active by the depositor; ? = inconclusive; · = no result shown; ! = not confirmed by another sample; [ ] = dose if it differs, or a comment. Unless noted, the call rests on the fitted dose curve; in most records, active means well fitted curve in the direction sought with a large enough effect; inconclusive means small, poorly fitted or top-dose-only effect, or another doubt; inactive means no such curve, though single readings can be large; an effect the other way counts as inactive or inconclusive. Potency means the concentration at half of the fitted maximal effect.
SMILES,TDP1 inh,TDP1 cell CPT,DT40 TDP1 no CPT,ClpP mod
C=CC[C@@H](CC(=O)N(CCO)Cc1ccccc1)C(=O)NCCOC(=O)[C@@H](CC=C)Cc1ccc(F)cc1,0%,21µM*,13µM*,0%
O=C1/C(=C/c2ccccc2F)SC(=S)N1CC(=O)N1CCCCC1c1cccnc1 (centres undefined),8%,3.7µM*,3.7µM*,0%
CCN(CC)c1cc(CS(=O)c2ccccc2)nc(-c2ccccc2)n1 (centres undefined),·,21µM*,?,-6%
O=c1[nH]c(/C=C/c2cccc3ccccc23)nc2ccccc12,5%,?,?,·
Cc1cc(C)cc(N2C(=O)CSC23C(=O)N(CC(=O)NC2CCCCC2)c2ccccc23)c1 (centres undefined),0%,21µM*,?,-1%
COc1ccc(CNC(=S)Nc2ccccc2)cc1Cl,·,-22%,-10%,-2%
COc1cc(CC(NC(C)=O)C(=O)NC2CCN(c3c(Cc4ccccc4)c(C)nc4ncnn34)CC2)cc(OC)c1 (centres undefined),3%,-30%,-16%,3%
COc1ccc(NC(=O)C2(C)CCN2Cc2ccc(SC)cc2)cc1OC (centres undefined),·,16µM*,?,-3%
COc1ccc(C(=O)C2CCCN(Cc3c(F)ccc(F)c3F)C2)c(OC)c1 (centres undefined),3%,19%,?,·
CC(=O)N[C@@H]1C(O[C@H]2O[C@H](C(=O)O)C(O)[C@H](O)[C@H]2O)[C@H](O)[C@@H](CO)O[C@H]1O[C@@H]1C(C(=O)O)O[C@@H](O[C@H]2[C@H](O)[C@@H](CO)OC(O)[C@@H]2NC(C)=O)[C@H](O)[C@H]1O (some centres undefined),·,-2%,21µM*,·
CCCOc1ccc(CNC(=O)CN2C(=O)c3cccnc3Oc3ccc(C)cc32)cc1,6%,23µM*,?,0%
COc1ccc(Cc2nc3c4cnn(-c5cccc(F)c5)c4ncn3n2)cc1,-2%,-4%,8%,?
CCOc1cc(C(N)=O)cc(Br)c1OC,5%,23µM*,16µM*,1%
COc1ccc(-c2oc3c(c2C(=O)OCCCO)C(OCCO)CCC3)cc1 (centres undefined),·,-1%,5%,5%
O=C(c1ccc(Cl)c(S(=O)(=O)NCc2ccco2)c1)N1CCN(c2ccccc2F)CC1,8%,?,?,-1%
CCOC(=O)c1c(C)[nH]c(C)c1C(=O)COC(=O)c1nc2nccc(C)n2n1,4%,1%,26%,1%
Cc1ccc(-c2nn(-c3cccc([N+](=O)[O-])c3)c3c2cnc2ccc(F)cc23)cc1,-1%,10%,10%,1%
COC(=O)c1ccc2nc(C)cc(Nc3cccc(Cl)c3C)c2c1,·,12µM*,13µM*,37%
C=CCOC(=O)/C=C/C(=O)NC(N)=O,·,10µM*,16µM*,2%
C/C(=N\NC(=O)c1ccncc1)c1cccc(NC(=O)c2ccc(C(C)(C)C)cc2)c1,0%,16µM*,16µM*,0%
COc1ccc(OC)c2c1C(=O)c1ccccc1C2=O,·,-9%,-29%,3%
CCc1ccc(-c2nn(CC(=O)NC3CCCCC3)c3c2cnc2ccc(C)cc23)cc1,8%,-10%,-5%,-1%
CCOc1ccccc1NC(=O)Cn1ncc2c(=O)oc3ccc(C)cc3c21,-1%,-5%,-14%,-8%
CCCCn1c(-c2csc3c2CCCC3)n[nH]c1=S,0%,-20%,-17%,0%
N#Cc1nc(-c2ccco2)oc1N1CCc2ccccc2C1,10%,-23%,?,14µM*
SMILES,TDP1 inh,TDP1 cell CPT,DT40 TDP1 no CPT,ClpP mod
CCOC(=O)c1cc(-c2ccc(OC)cc2)n(CCC(=O)NCc2ccccc2OC)c1C,12%,26µM*,?,?
Oc1c(Br)cc(/C=N/Nc2nncc3ccccc23)cc1Br,·,?,23µM*,·
CCOC(=O)C1CCCN(C(=O)c2ccc(S(=O)(=O)N3CCCC3)cc2)C1 (centres undefined),-4%,-5%,-4%,3%
Nc1c(C(=O)N2CCCCCC2)oc2ccccc12,6%,-23%,?,4%
CCN(CC)CCN(C(=O)c1ccc2c(c1)CCCC2)c1nc2ccc(OC)cc2s1,11%,18µM*,?,-6%
CCN1C(=O)N/C(=C/c2cc(C)n(Cc3ccccc3)c2C)C1=O,7%,18µM*,?,-8%
CCn1c(=N)n(CC(=O)c2ccc(Br)s2)c2ccccc21,0%,?,?,-2%
CC(C)NC(=O)CCN1C(=O)c2ccccc2Sc2ncccc21,-3%,-9%,25%,1%
Cc1ccc(C2CC2c2n[nH]c(=S)n2-c2cccc(Cl)c2)cc1 (centres undefined),8%,?,23µM*,-1%
O=C(N/N=C/c1ccccc1F)c1cccc2ccccc12,·,?,?,-1%
COc1ccc([C@@H]2C[C@H]3[C@@H](CN2S(=O)(=O)c2ccccc2)C(=O)C[C@@H](c2cccc4ccccc24)N3S(=O)(=O)c2ccc(C)cc2)cc1,·,11%,1%,0%
CSc1nc(Nc2cccc(C)c2)c(C#N)c(-c2ccccc2)n1,3%,?,?,-7%
COc1ccc(N(C(=O)c2ccc(C(C)(C)C)cc2)S(=O)(=O)c2ccc(Cl)cc2)cc1,-9%[12.3 µM],?,21µM*,0%
CCOC(=O)c1ccc(-n2c(C)nc3c(cnn3-c3ccc(Cl)cc3)c2=O)cc1,2%,8.2µM*!,5.8µM*!,-1%
O=S(=O)(c1ccc(N2CC=C(c3ccccc3)CC2)nc1)N1CCCC1,-2%,16µM*,18µM*,-21%
O=C(CN(Cc1ccc(F)cc1)C(=O)CCC(=O)Nc1ccccn1)NCCc1ccccc1,1%,-16%,-21%,·
Cc1ccc2nc(/C(C#N)=C/c3cccc(Br)c3)[nH]c2c1,·,15µM*,16µM*,-21%
O=C(NNc1c([N+](=O)[O-])cc(C(F)(F)F)cc1[N+](=O)[O-])c1ccco1,10%,26µM*,23µM*,2%
CC(C)(C)S(=O)(=O)N1Cc2cc(=O)n(Cc3ccccc3)c(CCO)c2[C@H]1CCO,·,7%,-5%,?
COc1cc(CN2CCN(Cc3ccccc3C(F)(F)F)CC2)cc(OC)c1OC,·,?,26µM*,·
O=C(NCCCN1CCCC1)c1ccc(CSCc2cccc(Cl)c2)o1,5%,?,?,-3%
CC(=O)Nc1ccc(NC(=O)C2CCN(c3c(Cc4ccccc4)c(C)nc4ncnn34)CC2)cc1,·,?,-28%,-1%
C[C@@H](NCCCn1cnc2c(OCc3ccccc3)ncnc21)c1cccc2ccccc12,·,?,16µM*,1%
CCOc1ccc(C2C(C(N)=O)=C(C)Nc3nc(-c4cccc(Cl)c4)nn32)cc1OC (centres undefined),·,?,?,-9%
COc1ccc(/C=C/C(=O)c2ccc(O)cc2)cc1CN1CCOCC1,0%,?,29µM*,-1%
COc1ccc(C2CC(=O)Nc3c2c(C)nn3-c2nc(C)cc(C)n2)c(OC)c1OC (centres undefined),-4%,-16%,-22%,-3%
CN(C)CCCN(C(=O)CCc1ccccc1)c1nc2ccc(F)cc2s1,2%,-19%,16µM*,0%
